# Anthrax LF inh2: Bacillus anthracis LF protease inhibitors, primary screen, biochemical, multiplex microsphere, MLPCN library | inhibition, % at 10 µM | Lethal factor (Bacillus anthracis), P15917 | AID 588501, 2011 | multiplex microsphere protease cleavage assay | 360,000 compounds, 0.12% hits; also: plate controls were buffer without enzyme for full effect and enzyme alone for no effect
# PfHsp40 rescue: rescue of yeast from PfHsp40 toxicity, primary screen, S. cerevisiae, ATP luminescence. S. cerevisiae expressing PfHsp40, growth rescue. growth rescue, % at 12.5 µM. 340,000 compounds, 0.68% hits. AID 504582, 2011; in the data active = growth rescue above about 28%, passing the limit was not always enough; inconclusive = no clear call, values can overlap the other calls;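 also: yeast W303a lacking pdr1 and pdr3 grown in galactose medium; growth measured after three days at 30 °C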
# Autofluor counter: flagged as autofluorescent in microsphere protease counterscreen | compound autofluorescence counterscreen, microsphere flow cytometry; active compounds read high | fluorescence intensity (no concentration beside the values) | 360,000 compounds, 3.1% hits; in the data active = fluorescence intensity above about 16000; inconclusive = no clear call, values can overlap the other calls
# BoNT F protease: BoNT/F light chain protease inhibitors, primary screen, biochemical, flow cytometry, MLPCN library. AID 588497, 2011. Multiplex microsphere protease cleavage assay. Botulinum neurotoxin type F light chain protease (Clostridium botulinum). inhibition, % at 10 µM. 360,000 compounds, 0.22% hits; in the data active = inhibition above about 35%, passing the limit was not always enough; inconclusive = no clear call, values can overlap the other calls; also: plate controls were buffer without enzyme for full effect and enzyme alone for no effect
# BoNT-A LC inh2: BoNT/A light chain protease inhibitors, primary screen, biochemical, flow cytometry, MLPCN library. Botulinum neurotoxin type A light chain protease (Clostridium botulinum A str. ATCC 3502). multiplex microsphere protease substrate cleavage. inhibition, % at 10 µM. 360,000 compounds, 0.17% hits. AID 588499, 2011; also: plate controls were buffer without enzyme for full effect and enzyme alone for no effect
# MazEF act: activators of E. coli MazEF toxin-antitoxin RNase, primary screen, biochemical, fluorescence, uHTS. 350,000 compounds, 0.32% hits. Endoribonuclease toxin MazF (Escherichia coli (strain K12)), P0AE70. activation, % at 20 µM. FAM/BHQ RNA-DNA oligo cleavage fluorescence, 5 h. AID 504720, 2011; in the data active = activation above about 50%
# Target sequence (P0AE70 whole entry, looked up): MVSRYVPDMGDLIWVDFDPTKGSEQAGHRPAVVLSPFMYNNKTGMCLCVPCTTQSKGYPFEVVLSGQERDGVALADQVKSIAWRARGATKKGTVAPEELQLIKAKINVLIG
# * marks the source's active call; other numbers are inactive results; ? = inconclusive; / = no result given. Compounds with a hit are over-represented: about 4.3% of the library has one in this group of screens. Rule as the data show it, unless noted: active = inhibition above about 30%; inconclusive = no clear call, values can overlap the other calls; inactive = below that.
SMILES,Anthrax LF inh2,PfHsp40 rescue,Autofluor counter,BoNT F protease,BoNT-A LC inh2,MazEF act
CCNc1nc(NC(C)C)nc(NS(=O)(=O)c2ccc(Cl)cc2)n1,-1.1,0.5,22725*,-0.6,1.1,1.4
C[C@H]1CN([C@@H](C)CO)C(=O)CCCn2cc(nn2)CO[C@@H]1CN(C)S(=O)(=O)c1ccc(C#N)cc1,-5.1,/,3540,-1.0,-0.3,2.5
O=C(NCc1ccccn1)c1ccccc1Cl,-2.7,-0.6,23233*,0.3,?,1.3
N=c1c(C(=O)NCc2ccco2)cc2c(=O)n3ccccc3nc2n1Cc1ccc(Cl)cc1,3.9,-1.2,?,-2.1,6.6,-16.4
COc1ccc(N2CCN(Cc3nc(-c4ccc(Cl)cc4Cl)no3)CC2)cc1,-5.7,-1.0,20566*,-6.6,-2.0,-0.2
COc1ccc(NC2c3ccccc3C(=O)N2Cc2ccccc2Cl)cc1OC (stereo unspecified),-8.8,1.4,3376,5.1,-1.1,4.1
COc1ccc(/C(N)=N/OC(=O)c2cc(-c3ccccc3)nc3ccccc23)cc1,-3.8,1.8,19686*,-1.4,2.3,3.4
CCOc1ccc(N(CC(=O)N2CCN(Cc3ccccc3)CC2)S(C)(=O)=O)cc1,-10.0,0.2,4367,?,-4.0,7.4
O=C1/C(=C/c2cccnc2)Oc2cc(OS(=O)(=O)c3ccc(Cl)cc3)ccc21,2.4,-1.0,21029*,5.7,3.5,14.5
Cc1cc(Cl)ccc1C(=O)C1CCCN(C(=O)c2cncs2)C1 (stereo unspecified),1.8,376.6*,5333,-2.8,0.2,10.6
CCn1c(-c2cc(-c3ccccc3)sc2N)n[nH]c1=S,-0.4,5.3,5849,-10.8,-0.2,4.5
C=CCN(C(=O)Nc1ccc(Cl)cc1)C1CC(=O)N(c2ccc(OC)cc2)C1=O (stereo unspecified),1.7,-1.5,8563,19.6,2.1,0.8
COc1nc(NCc2cccnc2)nc(NC2CCCCC2)n1,0.6,6.2,2508,-0.5,-0.4,0.6
CC1CC(CC(C)C(=O)Nc2nncs2)C(=O)O1 (stereo unspecified),1.3,-0.3,22855*,2.4,?,-5.2
COc1ccc(OC)c(N/C=C2/CCCCC2=O)c1,-2.1,-1.0,21967*,-7.1,-4.4,-1.7
Cc1cc2nc3c(nc2cc1C)C1(C(=O)O)CCC3(C)C1(C)C (stereo unspecified),-0.2,-2.4,4611,3.2,1.5,-3.5
CCC(C)(C)NC(=O)C(c1ccncc1)N(C(=O)c1sc(C)nc1C)c1ccc(C)cc1 (stereo unspecified),3.7,-1.0,4347,3.4,0.5,3.5
COc1cc(Cl)cc(C2NC(=O)NC(C)=C2C(C)=O)c1OCC(=O)O (stereo unspecified),-4.1,1.7,16937*,-4.4,-3.1,5.4
CCN(CC)C(=O)Oc1ccc2c(c1)O/C(=C\c1ccco1)C2=O,10.5,1.0,3919,-11.7,2.3,-0.4
CC1=CC(=O)N(c2cccc(C(F)(F)F)c2)C1c1ccc(Cl)cc1 (stereo unspecified),-1.5,0.4,23466*,-0.8,0.9,-2.6
COc1ccc(C(=O)CCC(=O)O)c(C)c1,-4.3,0.0,22646*,0.8,1.0,0.0
CCOC(=O)c1c(NC(C)=O)sc2c(OCCN(CC)CC)c(Br)ccc12,4.7,-0.1,4280,-0.1,-0.9,10.7
O=C(CSc1nnc(COc2ccc(Cl)cc2)o1)Nc1ccc(N2CCOCC2)cc1,-0.4,/,4665,?,2.5,6.2
O=C(c1ccccc1)N(Cc1ccccc1)c1ccccn1,-0.6,-0.8,10766,-6.5,-0.8,-1.9
CN(c1ccc(OC(=O)c2ccc(-n3cncn3)c([N+](=O)[O-])c2)cc1)S(=O)(=O)c1ccccc1,-0.3,0.5,6014,-8.6,-1.8,-2.7
SMILES,Anthrax LF inh2,PfHsp40 rescue,Autofluor counter,BoNT F protease,BoNT-A LC inh2,MazEF act
O=C1/C(=C/c2ccc([N+](=O)[O-])cc2)CCC1C1CCCC1 (stereo unspecified),4.2,-0.1,2813,-20.4,4.1,-17.8
COc1nc(NCc2cccnc2)nc(OC)n1,1.2,2.8,16316*,-4.9,?,4.9
CN1CCN(c2nc(N(C)C)oc(=O)c2C#N)CC1,-1.0,-0.5,22716*,1.1,-0.6,6.5
COc1ccc(S(=O)(=O)O/N=C2\CCSc3ccc(C)cc32)cc1,-0.6,0.1,21946*,-9.4,-7.0,-5.5
CCC(=O)Nc1cc(SCCO)cc([N+](=O)[O-])c1,-2.5,0.6,16916*,-1.0,-1.5,-3.9
CC(=NNC(=S)N1CC2CCC(CC2)C1)c1nccs1,13.2,126.3*,2938,31.0,8.6,3.9
Cc1cc2cc(CN(Cc3ccco3)S(=O)(=O)c3c(C)ccc4nsnc34)c(=O)[nH]c2cc1C,0.6,-1.9,20470*,-1.5,?,-7.8
Cc1ccccc1C1=N/C(=C/c2cccs2)C(=O)O1,-3.2,0.6,2010,2.3,0.7,-11.1
COc1cccc(CC(C(=O)Nc2cc(C)ccc2C)c2nn[nH]n2)c1OC (stereo unspecified),0.6,1.1,22565*,0.5,0.6,-18.2
O=S(=O)(NCC1CCCO1)c1ccc(Cl)c2ccccc12 (stereo unspecified),-2.5,/,3545,-10.1,-0.7,9.7
CC1CC(C)CN(c2ccc(NS(=O)(=O)c3ccccc3)cc2C(=O)O)C1 (stereo unspecified),-0.3,-0.8,5628,3.4,-1.0,-0.2
COCCNC(=O)C1CCCN(C(=O)c2cncc(Br)c2)CC1 (stereo unspecified),1.8,/,3813,3.7,0.4,/
COc1cc2nc(SCc3ccc(F)cc3)n(Cc3cccs3)c(=N)c2cc1OC,-0.7,0.0,20501*,-2.7,?,-5.3
COc1ccc(-c2nnc(SCC(=O)N3CCN(c4ccccc4)CC3)o2)cc1OC,-5.8,-0.6,4250,-4.2,-1.2,5.6
CCCNC(=S)N1CCN(c2nc(C)nc3sc4c(c23)CCCC4)CC1,-10.3,31.8*,3680,-4.8,-0.6,-5.4
COc1ncnc2c1oc1nc(C(C)C)c3c(c12)CC(C)(C)OC3,1.3,0.0,8652,11.4,0.7,5.1
CC(C)Oc1ccc(C2CC(=O)N(c3cccc(Br)c3)C2=O)cc1 (stereo unspecified),-4.8,/,6714,-3.9,-1.2,-6.0
Cc1noc(C)c1C(=O)N1CCN(CCc2ccccc2)CC1,-1.3,1.7,24658*,-6.4,?,10.9
CCOC(=O)c1c(C)nc2c(c1-c1cc(OC)ccc1OC)C(=O)CC(C)(C)C2,11.7,12.2,4010,?,-1.8,-2.4
CC1CCN(C(=O)CCc2nnc3ccc(NCCCN4CCCC4=O)nn23)CC1,-1.4,-1.1,5432,11.5,0.0,-4.3

# Screening results as filed in PubChem.
